From PubChem BioAssay AID1159580 (chemical genetic matrix, 2015)
The campaign covered roughly 5,500 compounds. About 2,000 (36%) were called active. Not shown: some 18% with an inconclusive outcome. Cut-off read from the data, not from the text of the source: active = normalized growth mostly below about 0.91 (no sharp cut-off); inconclusive = no clear call, values can overlap the other calls; inactive = mostly above about 0.92. The list shows a part of the results.

Assay: chemical genetic growth profiling, strain panel (AID 1159580);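 note: tested at 20 µM; growth read once vehicle control cultures reached saturation at 30 °C; 1 = growth at the plate median or of vehicle wells; lower values mean less growth of the strain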
Conditions: S. cerevisiae deletion strains, growth OD

Measured: normalized growth

CCN(CC)C(=O)N[C@@H]1C=C2c3cccc4[nH]cc(c34)C[C@H]2N(C)C1
inactive: locus YAL040C, strain CLN3, active compounds read low 1.08 | locus YCL061C, strain MRC1 (second series), active compounds read low 1 | locus YDR363W, strain ESC2, active compounds read low 0.989 | locus YER002W, strain NOP16, active compounds read low 1 | locus YGR078C, strain PAC10, active compounds read low 0.985 | locus YJR075W, strain HOC1, active compounds read low 0.983 | locus YMR263W, strain SAP30, active compounds read low 0.991 | locus YNL153C, strain GIM3, active compounds read low 1.02 | locus YNL175C, strain NOP13, active compounds read low 1.01 | locus YNL197C, strain WHI3, active compounds read low 1 | locus YNL224C, strain SQS1, active compounds read low 0.997 | locus YNL322C, strain KRE1, active compounds read low 0.997 | locus YOR083W, strain WHI5 (second series), active compounds read low 0.992
